Results published in paper PMC11062922 (Nature Chemical Biology, 2023).

Assays:
Design in all cases: species or system human, MV4-11 + K-562 + COLO205 + SK-N-BE2 + OVCAR-8
[1] = tested on: AMPK-alpha2; conditions: compound concentrations: 100 nM and 1000 nM (sheet 'Samples')
[2] = tested on: CIT; conditions: compound concentrations: 100 nM and 1000 nM (sheet 'Samples')
[3] = tested on: CLK1; conditions: compound concentrations: 100 nM and 1000 nM (sheet 'Samples')
[4] = tested on: CLK2; conditions: compound concentrations: 100 nM and 1000 nM (sheet 'Samples')
[5] = tested on: CSNK2A1; conditions: read-out: Kinobeads Data; compound concentrations: 100 nM and 1000 nM (sheet 'Samples'); n = 1
[6] = tested on: CSNK2A2; conditions: read-out: Kinobeads Data; compound concentrations: 100 nM and 1000 nM (sheet 'Samples'); n = 1
[7] = tested on: DYRK1A; conditions: compound concentrations: 100 nM and 1000 nM (sheet 'Samples')
[8] = tested on: DYRK1B; conditions: compound concentrations: 100 nM and 1000 nM (sheet 'Samples')
[9] = tested on: EPHB1; conditions: compound concentrations: 100 nM and 1000 nM (sheet 'Samples')
[10] = tested on: JAK2(JH1domain-catalytic); conditions: compound concentrations: 100 nM and 1000 nM (sheet 'Samples')
[11] = tested on: LCK; conditions: compound concentrations: 100 nM and 1000 nM (sheet 'Samples')
[12] = tested on: MEK5; conditions: compound concentrations: 100 nM and 1000 nM (sheet 'Samples')
[13] = tested on: MERTK; conditions: compound concentrations: 100 nM and 1000 nM (sheet 'Samples')
[14] = tested on: MLK3; conditions: compound concentrations: 100 nM and 1000 nM (sheet 'Samples')
[15] = tested on: NEK2; conditions: compound concentrations: 100 nM and 1000 nM (sheet 'Samples')
[16] = tested on: NEK3; conditions: compound concentrations: 100 nM and 1000 nM (sheet 'Samples')
[17] = tested on: SLK; conditions: compound concentrations: 100 nM and 1000 nM (sheet 'Samples')
[18] = tested on: STK16; conditions: compound concentrations: 100 nM and 1000 nM (sheet 'Samples')
[19] = tested on: TBK1; conditions: compound concentrations: 100 nM and 1000 nM (sheet 'Samples')
[20] = tested on: TYK2(JH2domain-pseudokinase); conditions: compound concentrations: 100 nM and 1000 nM (sheet 'Samples')
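Also: kinobeads ε competition pulldown from cell lysate, compound preincubated 45 min at 4 °C, bound kinases quantified by LC–MS/MS relative to DMSO control.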

COc1cc(Nc2ncc3c(C)nc(-c4cc5ccccc5[nH]4)n3n2)cc(OC)c1OC [GW869516X]
no target: Kinobeads Data [1] | Kinobeads Data [2] | Kinobeads Data [3] | Kinobeads Data [4] | Kinobeads Data [7] | Kinobeads Data [8] | Kinobeads Data [9] | Kinobeads Data [10] | Kinobeads Data [11] | Kinobeads Data [12] | Kinobeads Data [13] | Kinobeads Data [14] | Kinobeads Data [15] | Kinobeads Data [16] | Kinobeads Data [17] | Kinobeads Data [18] | Kinobeads Data [19] | Kinobeads Data [20]
78 nM: potency estimated from few doses [5]
56 nM: potency estimated from few doses [6]
